Results from the supplement of paper PMC10849652.
Of roughly 7,900 targets only a part is listed; those with a hit were picked by preference. About 0.6% of all pairs of compound and target were hits. A number with no mark means an inactive call.

Experiments:
Experiment in all cases: log2 fold change, soluble protein after heating vs DMSO (PISA); higher = thermal stabilisation; K562 cells, 10 uM, 30 min; active = over 0.2 and 3.5 SD of the protein, either way, in both replicates (recomputed)
[1] = compound: CC[C@@H]1C(=O)N(C)c2cnc(Nc3ccc(C(=O)NC4CCN(C)CC4)cc3OC)nc2N1C1CCCC1
Method in brief: (§1)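 Thermal stability values are relative to control samples and come from duplicates. They are expressed as log2 fold changes. For measurement, K562 cells (2×10^6 cells/mL) received 10 μM compound for 30 min, and aliquots were heated for 3 min over 48°C-58°C, pooled, and extracted at 4°C in PBS with 0.5% NP-40. Soluble protein, the supernatant after 21,000xg for 90 min, was quantified by TMTpro 16plex LC-MS/MS with equalised channel sums.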

volasertib = compound: CC[C@@H]1C(=O)N(C)c2cnc(Nc3ccc(C(=O)N[C@H]4CC[C@H](N5CCN(CC6CC6)CC5)CC4)cc3OC)nc2N1C(C)C [volasertib]
Method in brief: as §1

[2] = compound: CC[C@H](C)N1C=C(C2=C(C=C(C=C21)C3=CN=C(C=C3)N4CCNCC4)C(=O)NCC5=C(C=C(NC5=O)C)C)C
Method in brief: as §1

epoxomicin = compound: CC[C@H](C)[C@@H](C(=O)N[C@@H]([C@@H](C)O)C(=O)N[C@@H](CC(C)C)C(=O)[C@]1(CO1)C)NC(=O)[C@H]([C@@H](C)CC)N(C)C(=O)C [epoxomicin]
Method in brief: as §1

[3] = compound: CCn1c(C(=O)N(C2CC2)C2CC2)cc2c3c(ncn3C)c(Nc3cc(C)n(C)n3)nc21
Method in brief: as §1

[4] = compound: CCn1cc(-c2ccnc3[nH]c(-c4cccc(CN(C)C)c4)cc23)c(-c2ccc(NC(=O)N(C)C)cc2)n1
Method in brief: as §1

[5] = compound: CN(C)CC(=O)Nc1ccc2[nH]c(=O)c3ccccc3c2c1
Method in brief: as §1

rosiglitazone = compound: CN(CCOC1=CC=C(C=C1)C[C@H]2C(=O)NC(=O)S2)C3=CC=CC=N3 (racemic) [rosiglitazone]
Method in brief: as §1

[6] = compound: CN1C2=C(C3=C1C(=O)N(N=C3)CC4=CC(=CC=C4)N)SC(=C2)S(=O)C
Method in brief: as §1

[7] = compound: CN1CCC(CNc2ccc3ncc(-c4cccc(OC(F)(F)F)c4)n3n2)CC1
Method in brief: as §1

saracatinib = compound: CN1CCN(CCOc2cc(OC3CCOCC3)c3c(Nc4c(Cl)ccc5c4OCO5)ncnc3c2)CC1 [saracatinib]
Method in brief: as §1

sotrastaurin = compound: CN1CCN(c2nc(C3=C(c4c[nH]c5ccccc45)C(=O)NC3=O)c3ccccc3n2)CC1 [sotrastaurin]
Method in brief: as §1

alvocidib = compound: CN1CC[C@H](c2c(O)cc(O)c3c(=O)cc(-c4ccccc4Cl)oc23)[C@H](O)C1 [alvocidib]
Method in brief: as §1

Tubastatin A = compound: CN1CCc2c(c3ccccc3n2Cc2ccc(C(=O)NO)cc2)C1 [Tubastatin A]
Method in brief: as §1

[8] = compound: CNC(=O)C1=CC=CC=C1NC2=NC(=NC=C2Cl)NC3=C(C=C(C=C3)N4CCOCC4)OC
Method in brief: as §1

defactinib = compound: CNC(=O)c1ccc(Nc2ncc(C(F)(F)F)c(NCc3nccnc3N(C)S(C)(=O)=O)n2)cc1 [defactinib]
Method in brief: as §1

rucaparib = compound: CNCc1ccc(-c2[nH]c3cc(F)cc4c3c2CCNC4=O)cc1 [rucaparib]
Method in brief: as §1

[9] = compound: CNc1nc(-c2ccc3c(N)n[nH]c3c2)cc(N2C[C@@H](C(=O)NC3CCCCC3)CC[C@H]2C)n1
Method in brief: as §1

encorafenib = compound: COC(=O)N[C@@H](C)CNc1nccc(-c2cn(C(C)C)nc2-c2cc(Cl)cc(NS(C)(=O)=O)c2F)n1 [encorafenib]
Method in brief: as §1

[10] = compound: COC(=O)[C@H](CCSC)NC(=O)C1=C(C=C(C=C1)NC[C@H](CS)N)C2=CC=CC=C2
Method in brief: as §1

Sequence of UniProt Q9UPY8 (Q9UPY8 whole entry, looked up): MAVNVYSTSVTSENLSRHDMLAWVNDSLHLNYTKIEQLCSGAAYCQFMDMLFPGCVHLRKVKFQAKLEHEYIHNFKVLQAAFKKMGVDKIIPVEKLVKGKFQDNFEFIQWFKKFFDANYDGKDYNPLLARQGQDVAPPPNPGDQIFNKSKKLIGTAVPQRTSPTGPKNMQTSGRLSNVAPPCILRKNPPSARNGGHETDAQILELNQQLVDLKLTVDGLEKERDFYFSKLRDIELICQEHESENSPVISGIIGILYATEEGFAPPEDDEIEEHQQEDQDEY
Sequence of UniProt P11717 (P11717 whole entry, looked up): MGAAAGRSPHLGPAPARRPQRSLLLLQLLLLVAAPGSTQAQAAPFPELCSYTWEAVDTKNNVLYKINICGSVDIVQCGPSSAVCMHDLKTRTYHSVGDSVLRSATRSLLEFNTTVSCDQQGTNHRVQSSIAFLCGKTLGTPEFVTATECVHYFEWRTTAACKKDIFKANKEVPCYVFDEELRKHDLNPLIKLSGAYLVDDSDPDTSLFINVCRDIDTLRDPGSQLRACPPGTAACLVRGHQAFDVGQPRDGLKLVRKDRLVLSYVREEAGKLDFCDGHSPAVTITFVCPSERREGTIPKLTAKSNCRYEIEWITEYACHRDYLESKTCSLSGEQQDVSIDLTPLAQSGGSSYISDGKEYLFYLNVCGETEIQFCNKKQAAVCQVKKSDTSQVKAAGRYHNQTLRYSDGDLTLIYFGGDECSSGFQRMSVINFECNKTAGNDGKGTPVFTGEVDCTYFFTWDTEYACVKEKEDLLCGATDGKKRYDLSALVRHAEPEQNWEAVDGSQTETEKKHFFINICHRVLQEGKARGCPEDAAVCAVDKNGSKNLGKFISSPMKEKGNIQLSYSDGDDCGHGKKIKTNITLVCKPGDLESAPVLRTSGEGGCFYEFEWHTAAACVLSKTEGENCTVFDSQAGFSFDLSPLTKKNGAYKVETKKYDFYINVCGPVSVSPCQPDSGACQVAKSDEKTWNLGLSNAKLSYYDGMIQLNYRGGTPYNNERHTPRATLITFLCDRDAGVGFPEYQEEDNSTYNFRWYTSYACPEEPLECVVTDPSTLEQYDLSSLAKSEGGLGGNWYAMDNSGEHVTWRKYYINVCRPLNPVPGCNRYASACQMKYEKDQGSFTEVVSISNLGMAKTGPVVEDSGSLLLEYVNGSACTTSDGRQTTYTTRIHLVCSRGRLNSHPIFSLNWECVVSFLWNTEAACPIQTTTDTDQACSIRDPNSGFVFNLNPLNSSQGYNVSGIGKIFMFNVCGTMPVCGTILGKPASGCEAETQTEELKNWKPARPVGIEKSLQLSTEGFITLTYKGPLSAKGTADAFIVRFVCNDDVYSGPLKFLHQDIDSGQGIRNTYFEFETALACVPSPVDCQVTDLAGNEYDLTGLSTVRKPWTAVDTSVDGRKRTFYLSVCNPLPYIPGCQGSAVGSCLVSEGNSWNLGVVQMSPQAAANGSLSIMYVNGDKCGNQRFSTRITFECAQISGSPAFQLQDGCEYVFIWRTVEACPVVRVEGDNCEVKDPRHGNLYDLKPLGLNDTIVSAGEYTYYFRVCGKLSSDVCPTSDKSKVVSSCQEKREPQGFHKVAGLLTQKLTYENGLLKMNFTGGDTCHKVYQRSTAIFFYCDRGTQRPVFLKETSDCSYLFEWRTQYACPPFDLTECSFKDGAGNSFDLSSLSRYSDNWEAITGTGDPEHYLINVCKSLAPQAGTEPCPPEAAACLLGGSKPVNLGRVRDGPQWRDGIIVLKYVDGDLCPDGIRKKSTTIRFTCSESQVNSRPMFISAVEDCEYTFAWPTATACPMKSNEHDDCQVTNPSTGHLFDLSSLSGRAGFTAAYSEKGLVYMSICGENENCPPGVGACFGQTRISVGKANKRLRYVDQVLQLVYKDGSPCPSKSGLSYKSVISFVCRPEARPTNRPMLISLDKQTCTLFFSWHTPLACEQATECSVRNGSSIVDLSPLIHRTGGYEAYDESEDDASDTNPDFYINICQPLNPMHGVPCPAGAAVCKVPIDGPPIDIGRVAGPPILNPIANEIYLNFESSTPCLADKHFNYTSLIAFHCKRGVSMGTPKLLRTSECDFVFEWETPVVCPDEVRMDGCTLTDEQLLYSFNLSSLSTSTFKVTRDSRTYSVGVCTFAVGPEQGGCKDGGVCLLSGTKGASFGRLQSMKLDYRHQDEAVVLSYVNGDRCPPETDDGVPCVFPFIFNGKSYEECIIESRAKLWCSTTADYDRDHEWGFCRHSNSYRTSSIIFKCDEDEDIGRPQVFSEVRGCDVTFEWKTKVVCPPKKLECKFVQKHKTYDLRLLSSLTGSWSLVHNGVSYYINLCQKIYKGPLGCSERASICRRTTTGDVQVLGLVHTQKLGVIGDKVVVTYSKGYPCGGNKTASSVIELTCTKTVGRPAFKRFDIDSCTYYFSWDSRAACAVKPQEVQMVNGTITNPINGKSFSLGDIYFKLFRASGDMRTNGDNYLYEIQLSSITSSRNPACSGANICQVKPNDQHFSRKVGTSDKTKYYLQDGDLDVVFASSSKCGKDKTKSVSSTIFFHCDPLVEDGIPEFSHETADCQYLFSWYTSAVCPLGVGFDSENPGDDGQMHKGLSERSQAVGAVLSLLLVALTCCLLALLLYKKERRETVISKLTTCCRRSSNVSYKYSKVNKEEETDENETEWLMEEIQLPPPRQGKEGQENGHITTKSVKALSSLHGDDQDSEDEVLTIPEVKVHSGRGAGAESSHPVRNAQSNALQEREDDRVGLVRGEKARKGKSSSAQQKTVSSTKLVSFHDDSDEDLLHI
Sequence of UniProt Q71RC2 (Q71RC2 whole entry, looked up): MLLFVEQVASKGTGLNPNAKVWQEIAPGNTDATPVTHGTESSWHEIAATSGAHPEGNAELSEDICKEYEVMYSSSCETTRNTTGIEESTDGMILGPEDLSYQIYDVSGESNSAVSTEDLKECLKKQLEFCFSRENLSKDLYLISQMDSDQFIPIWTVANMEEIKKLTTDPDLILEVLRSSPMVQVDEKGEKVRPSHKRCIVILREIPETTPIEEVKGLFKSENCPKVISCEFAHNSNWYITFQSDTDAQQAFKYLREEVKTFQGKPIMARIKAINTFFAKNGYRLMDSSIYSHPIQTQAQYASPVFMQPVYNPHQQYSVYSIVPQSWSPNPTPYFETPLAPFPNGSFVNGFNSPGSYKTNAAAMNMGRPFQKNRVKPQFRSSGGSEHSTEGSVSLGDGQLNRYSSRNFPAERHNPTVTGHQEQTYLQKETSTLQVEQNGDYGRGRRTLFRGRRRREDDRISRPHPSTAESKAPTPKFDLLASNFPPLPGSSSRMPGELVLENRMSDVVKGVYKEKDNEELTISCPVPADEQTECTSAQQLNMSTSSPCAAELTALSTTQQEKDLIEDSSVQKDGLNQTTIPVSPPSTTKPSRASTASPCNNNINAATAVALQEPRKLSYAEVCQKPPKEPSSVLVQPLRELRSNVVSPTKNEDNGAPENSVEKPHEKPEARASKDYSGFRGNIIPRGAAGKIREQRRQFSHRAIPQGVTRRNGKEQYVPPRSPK
Sequence of UniProt Q9H3U5 (Q9H3U5 whole entry, looked up): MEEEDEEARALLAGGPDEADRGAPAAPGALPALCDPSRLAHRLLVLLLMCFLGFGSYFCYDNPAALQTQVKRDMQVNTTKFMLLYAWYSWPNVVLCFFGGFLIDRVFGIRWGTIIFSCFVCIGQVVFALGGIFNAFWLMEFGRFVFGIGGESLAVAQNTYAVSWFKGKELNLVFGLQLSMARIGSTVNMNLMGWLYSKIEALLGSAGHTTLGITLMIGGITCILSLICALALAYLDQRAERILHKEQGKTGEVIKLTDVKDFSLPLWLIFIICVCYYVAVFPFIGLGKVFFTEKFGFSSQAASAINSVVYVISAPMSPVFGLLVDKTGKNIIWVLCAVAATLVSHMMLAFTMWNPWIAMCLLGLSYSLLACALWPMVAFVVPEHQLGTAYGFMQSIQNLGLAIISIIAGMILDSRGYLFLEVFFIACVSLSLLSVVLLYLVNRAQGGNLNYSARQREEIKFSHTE
Sequence of UniProt Q8IWB1 (Q8IWB1 whole entry, looked up): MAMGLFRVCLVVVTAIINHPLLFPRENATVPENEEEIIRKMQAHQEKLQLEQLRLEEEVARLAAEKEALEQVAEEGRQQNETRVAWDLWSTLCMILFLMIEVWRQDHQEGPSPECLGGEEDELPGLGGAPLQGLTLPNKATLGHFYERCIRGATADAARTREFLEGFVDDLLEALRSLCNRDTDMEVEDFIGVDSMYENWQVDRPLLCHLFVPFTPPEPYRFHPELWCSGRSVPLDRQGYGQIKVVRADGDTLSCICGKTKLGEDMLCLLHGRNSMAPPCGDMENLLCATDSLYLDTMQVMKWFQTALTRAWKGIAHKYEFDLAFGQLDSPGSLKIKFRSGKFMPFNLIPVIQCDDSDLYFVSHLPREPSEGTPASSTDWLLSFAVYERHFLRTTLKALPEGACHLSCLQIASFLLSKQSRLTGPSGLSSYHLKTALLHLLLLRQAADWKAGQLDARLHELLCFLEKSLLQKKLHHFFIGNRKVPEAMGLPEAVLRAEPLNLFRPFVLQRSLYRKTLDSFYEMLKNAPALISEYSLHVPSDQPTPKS
Sequence of UniProt Q9H3F6 (Q9H3F6 whole entry, looked up): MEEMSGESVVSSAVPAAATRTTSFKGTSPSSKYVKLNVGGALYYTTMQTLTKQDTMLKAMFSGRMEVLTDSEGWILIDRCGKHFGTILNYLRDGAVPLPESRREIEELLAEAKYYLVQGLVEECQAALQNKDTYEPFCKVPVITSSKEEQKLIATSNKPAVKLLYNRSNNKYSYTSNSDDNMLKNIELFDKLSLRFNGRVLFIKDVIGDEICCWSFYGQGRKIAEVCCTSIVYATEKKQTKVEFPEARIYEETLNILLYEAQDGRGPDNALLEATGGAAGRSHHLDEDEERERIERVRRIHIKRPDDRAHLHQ

| Target | log2 fold change [1] | log2 fold change (volasertib) | log2 fold change [2] | log2 fold change (epoxomicin) | log2 fold change [3] | log2 fold change [4] | log2 fold change [5] | log2 fold change (rosiglitazone) | log2 fold change [6] | log2 fold change [7] | log2 fold change (saracatinib) | log2 fold change (sotrastaurin) | log2 fold change (alvocidib) | log2 fold change (Tubastatin A) | log2 fold change [8] | log2 fold change (defactinib) | log2 fold change (rucaparib) | log2 fold change [9] | log2 fold change (encorafenib) | log2 fold change [10] |
| --- | --- | --- | --- | --- | --- | --- | --- | --- | --- | --- | --- | --- | --- | --- | --- | --- | --- | --- | --- | --- |
| LRRFIP1 (UniProt Q32MZ4) | 0.06 | 0.099 | -0.075 | -0.019 | 0.019 | 0.028 | -0.004 | -0.007 | 0.011 | 0.013 | 0.017 | 0.047 | 0.014 | -0.005 | -0.009 | -0.01 | -0.01 | -0.034 | -0.019 | 0.022 |
| ME2 (UniProt P23368) | 0.164 | 0.445 (active) | 0.006 | 0.108 | -0.012 | -0.015 | -0.002 | 0.016 | -0.02 | 0.145 | 0.061 | 0.014 | 0.022 | 0.026 | 0.151 | -0.037 | -0.011 | -0.11 | 0.015 | 0.034 |
| KIAA1324L (UniProt A8MWY0) | -0.312 (active) | -0.293 (active) | -0.012 | 0.015 | 0.011 | -0.019 | 0.091 | 0.111 | -0.112 | -0.14 | 0.018 | 0.014 | -0.056 | -0.017 | -0.014 | 0.033 | -0.021 | 0.023 | 0.015 | 0.006 |
| LRBA (UniProt P50851) | -0.05 | -0.221 (active) | 0.034 | 0.017 | 0 | -0.074 | 0.008 | 0.048 | -0.057 | -0.139 | 0.039 | -0.031 | -0.054 | 0.014 | -0.012 | -0.015 | -0.01 | -0.023 | 0.018 | -0.002 |
| MFF (UniProt Q9GZY8) | -0.007 | 0 | -0.046 | 0.037 | 0 | 0.043 | -0.031 | 0.035 | 0.031 | -0.386 (active) | 0.003 | -0.027 | -0.06 | 0.012 | -0.127 | -0.025 | -0.059 | -0.078 | 0.015 | 0.092 |
| LARP4 isoform 4 (UniProt Q71RC2) | -0.016 | -0.351 | 0.117 | -0.107 | 0.005 | 0.07 | 0.009 | 0.018 | 0.137 | -0.252 | -0.066 | -0.051 | 0.031 | 0.041 | 0.047 | -0.036 | 0.257 | 0.059 | 0.086 | -0.014 |
| MAPRE3 (UniProt Q9UPY8) | -0.105 | -0.226 | 0.101 | 0.01 | 0.009 | -0.041 | -0.009 | 0.051 | -0.068 | -0.061 | -0.029 | -0.016 | -0.091 | -0.067 | 0.025 | -0.031 | 0.02 | -0.016 | 0.017 | 0.027 |
| IGFBP4 (UniProt P22692) | -0.22 | -0.07 | -0.092 | -0.187 | -0.045 | 0.173 | -0.049 | 0.13 | 0.023 | -0.033 | 0.004 | 0.114 | 0.063 | -0.034 | -0.044 | 0.036 | 0.007 | -0.019 | -0.034 | 0.014 |
| MAP4K4 isoform 3 (UniProt O95819) | -0.082 | -0.316 (active) | 0.011 | 0.047 | 0.017 | -0.184 | 0.012 | 0.058 | 0.001 | -0.299 (active) | -0.054 | – | – | -0.002 | -0.051 | -0.067 | -0.004 | -0.037 | 0.026 | 0.018 |
| IGF2R (UniProt P11717) | -1.09 (active) | -0.875 (active) | -0.033 | 0.002 | 0.018 | -0.013 | -0.023 | -0.024 | -0.013 | -0.607 (active) | -0.015 | 0.004 | -0.008 | -0.004 | 0.061 | -0.01 | -0.027 | -0.008 | 0.045 | 0.005 |
| KCTD10 (UniProt Q9H3F6) | 0.046 | 0.022 | 0.055 | -0.019 | 0 | -0.01 | 0.023 | 0.04 | 0.003 | 0.257 (active) | 0.221 | -0.002 | 0.018 | 0.071 | -0.011 | 0.013 | -0.07 | 0.007 | 0.015 | -0.07 |
| MFSD1 isoform 6 (UniProt Q9H3U5) | -0.022 | 0.053 | -0.01 | 0 | -0.023 | -0.069 | -0.025 | -0.016 | – | -0.012 | – | -0.041 | 0.022 | -0.039 | 0.066 | 0.046 | -0.014 | – | -0.028 | -0.004 |
| IL10RB (UniProt Q08334) | 0.045 | -0.086 | 0.05 | 0.056 | -0.089 | -0.247 | -0.018 | 0.087 | 0.007 | 0.084 | 0.107 | -0.021 | – | 0.022 | -0.121 | -0.042 | 0.015 | -0.005 | -0.093 | 0.026 |
| ITPRIP (UniProt Q8IWB1) | -0.037 | -0.148 | -0.012 | -0.019 | -0.016 | 0.031 | 0 | 0.044 | -0.111 | -0.017 | -0.028 | 0.016 | -0.116 | 0.034 | 0.011 | -0.037 | 0.034 | -0.084 | -0.009 | 0.013 |
| LPCAT3 (UniProt Q6P1A2) | 0.146 | -0.026 | -0.008 | -0.005 | 0.062 | -0.063 | 0.087 | -0.042 | -0.093 | -0.202 | -0.048 | -0.14 | -0.002 | 0 | 0.093 | 0 | -0.074 | 0.138 | -0.026 | -0.021 |
| MAPK12 (UniProt P53778) | -0.097 | 0.036 | -0.128 | 0.089 | 0.182 | -0.051 | 0.009 | -0.176 | -0.097 | -0.077 | 0.119 | – | – | -0.037 | 0.112 | -0.06 | 0.101 | -0.074 | 0.017 | 0.059 |
